Screening results from PubChem BioAssay.
Rows were chosen to be rich in hits. Some 14% of all compounds tested hit in one or more screens of this group.
Lassa entry inh: blocks Lassa virus binding to or entry into cells; Lassa virus pseudotype entry inhibition, cell reporter; Potency, µM (series often up to 37.9 µM), for the others: at the top dose activity change, negative = inhibition, most hits filed as inhibitors; 300,000 tested, 1.2% active; AID 540256; calls by dose curve; tested in HEK293 cells; note: potency is the fitted concentration of half-maximal effect; nearly all actives have a fitted effect of over 50% in size
HCV inh: HCV inhibition | Huh7.5.1 HCVcc-Cre infection, luciferase reporter, 44 h | Potency, µM (highest dose often 41.8 µM), for the others: at the highest dose activity change, negative = inhibition, usual class: inhibitors | 340,000 tested, 3.4% active | AID 651820; note: potency is the fitted concentration of half-maximal effect
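1,000 cells/well; 4 h culture; + compound; + HCVcc-Cre (~0.5 moi); 44 h; luciferase substrate, RT 15 min; read 15 sec.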
Pf growth 48h: inhibits P. falciparum growth in the first generation, 48 h; P. falciparum luciferase growth in erythrocytes, 48 h; Potency, µM (doses to about 28.7 µM), without a hit: at the highest dose activity change, negative = inhibition, hits mostly inhibitors; 310,000 tested, 5.9% active; AID 504832; note: potency is the fitted concentration of half-maximal effect
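Luminescence readout; reporter = integrated firefly luciferase in P. falciparum. RBC culture at 2% hematocrit, 0.1% parasitemia final, 37 C/5% CO2; decreased signal taken as growth inhibition.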
HCMV antiviral: blocks human cytomegalovirus replication; HFF cells, HCMV-luciferase reporter, 72 h; stronger effect = lower value; activity change, negative = inhibition, % at 57.5 µM; 410,000 tested, 4.5% active; AID 1259415; in the data active = activity change below about -60%; inconclusive = no clear call, values can overlap the other calls; inactive = above about -39%
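Compounds were evaluated in HFFs infected with an HCMV luciferase reporter virus (MOI 1 PFU/cell). Luciferase in lysates collected 72 h post infection served as the replication measure.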
MARV entry inh: blocks Marburg virus binding to or entry into cells. Marburg virus pseudotyped entry inhibition, cell reporter. Potency, µM (doses to about 37.8 µM), for inactives: top-dose activity change, negative = inhibition, usual class: inhibitors. 300,000 tested, 1.8% active. AID 540276; calls by dose curve; tested in HEK293 cells; note: potency is the fitted concentration of half-maximal effect
Pf growth 96h: P. falciparum growth inhibition at 96 hour, primary screen for plastid delayed-death inhibitors; P. falciparum luciferase reporter growth, 96 h; Potency, µM (titrated, usually from 28.7 µM), for the others: top-dose activity change, negative = inhibition, usual class: inhibitors; 320,000 tested, 6.9% active; note: potency is the fitted concentration of half-maximal effect
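Compounds incubated with erythrocytes infected by luciferase-expressing P. falciparum (2% hematocrit, 0.05% parasitemia final) for 96 hours, 37 C in 5% CO2. Growth inhibition scored as decreased luciferase luminescence.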
Starred values were filed as active, the others as inactive; ! = not confirmed by another sample; [ ] = another dose, or the depositor's remark. Unless noted, calls come from the whole dose curve; as a rule, active = well fitted inhibition curve with a large enough effect; inconclusive = small, poorly fitted or top-dose-only effect, or another doubt; inactive = no such curve, though single readings can be large or run the other way. % is set by controls: 0 for no effect and ±100 for the full control effect.

COc1cc2ccccc2cc1C(=O)Nc1nccs1 was read as HCV inh 11µM*, Pf growth 48h 149%, HCMV antiviral 212 and Pf growth 96h 78%.
Screening Cc1ccc(S(=O)(=O)c2nc(-c3ccc(F)cc3)oc2N2CCN(c3ccccc3)CC2)cc1 returned Lassa entry inh -29%[46.1 µM], HCMV antiviral 0 and MARV entry inh -3%[46.1 µM].
O=C1C(Cc2ccccc2)Nc2ncnc(N3CCN(c4ccccc4)CC3)c2N1Cc1ccccc1 (stereo not drawn) was read as HCV inh inconclusive, Pf growth 48h 2.9µM*, HCMV antiviral inconclusive and Pf growth 96h 2.9µM*.
Screening CCCCOc1ccc(C(=O)NCC2(c3ccccc3)CCOCC2)cc1 returned Lassa entry inh inconclusive, HCV inh 5%, Pf growth 48h inconclusive, HCMV antiviral -12, MARV entry inh 3% and Pf growth 96h 10µM*.
For Cc1ccc(C(C)C)c(OCC(=O)Nc2sc3c(c2C#N)CC(C)(C)NC3(C)C)c1 the results were Lassa entry inh -19%, HCV inh inconclusive, Pf growth 48h inconclusive, MARV entry inh inconclusive and Pf growth 96h inconclusive.
Screening CCN(c1ccccc1)S(=O)(=O)c1ccc2[nH]cc(C(=O)NC3CCCCC3)c(=O)c2c1 returned Lassa entry inh inconclusive and HCMV antiviral -102*.
Screening COc1ccc2occ(C(C)=O)c2c1 returned Lassa entry inh -17%, HCV inh -5%, HCMV antiviral -8, MARV entry inh inconclusive and Pf growth 96h inconclusive.
Screening O=C(NNC(=O)c1sccc1-n1cccc1)c1ccc(Cl)cc1 returned Lassa entry inh 1%, HCV inh -24%, Pf growth 48h inconclusive, HCMV antiviral -10, MARV entry inh -1%[46.1 µM] and Pf growth 96h 0.33µM*.
`O=C(CSc1nc2cc([N+](=O)[O-])ccc2n1-c1ccccc1)NCc1ccc2c(c1)OCO2` gave Lassa entry inh inconclusive, HCV inh inconclusive, Pf growth 48h -22%, HCMV antiviral inconclusive, MARV entry inh inconclusive and Pf growth 96h 10µM*.
Screening CC1CCCN(C(=O)c2cn(-c3ccccc3)nc2-c2cccnc2)C1 (stereo not drawn) returned Lassa entry inh -24%, HCV inh inconclusive, Pf growth 48h inconclusive, HCMV antiviral inconclusive, MARV entry inh 20% and Pf growth 96h inconclusive.
CC(C)(C)[C@@H]1COC(=O)[C@H](Cc2ccc(F)cc2)CC/C=C\C[C@@H](CC(=O)NCCO)C(=O)N1 was read as HCV inh inconclusive and HCMV antiviral -23.
For Cc1[nH]c2ccc(Br)cc2c(=O)c1CN1CCOCC1 the results were Lassa entry inh 11%, HCV inh -9%, Pf growth 48h 9%, HCMV antiviral 66, MARV entry inh -17%[46.1 µM] and Pf growth 96h 60%.
For CCN(C(=O)CCc1nc(-c2ccc(OC)cc2)no1)c1cc(OC)ccc1OC the results were Lassa entry inh inconclusive, HCV inh 11µM*, Pf growth 48h inconclusive, HCMV antiviral -21, MARV entry inh -17% and Pf growth 96h inconclusive.
For CCCCCc1nc(-c2nonc2N)no1 the results were Lassa entry inh -12%, HCV inh 17%, Pf growth 48h 7%, HCMV antiviral 23, MARV entry inh 2% and Pf growth 96h 150%.
CCCCc1ccc(C(=O)Nc2ccc3nc(N(CC)CC)cc(C)c3c2)cc1 was read as Lassa entry inh -11%[46.1 µM], HCMV antiviral -61* and MARV entry inh inconclusive.
